Screen size: about 39,000 compounds; about 1,500 (3.8%) were called active. This excerpt belongs to a sample that is enriched for actives.
System: HSkMC (human skeletal muscle cells)
Assay: cytotoxicity call (relative viability < 0.9)
Settings: 10 µM

| Structure (SMILES) | cytotoxicity call |
| --- | --- |
| NCc1nncn1-c1ccccc1 | inactive |
| COc1ccc(S(=O)(=O)N(C)C[C@@H]2Oc3ccc(NC(=O)c4ccncc4)cc3C(=O)N([C@@H](C)CO)C[C@H]2C)cc1 | inactive |
| Cc1noc(C)c1S(=O)(=O)N(C)C[C@H]1Oc2ccc(N(C)C)cc2CC(=O)N([C@@H](C)CO)C[C@H]1C | inactive |
| CC[C@@]1(O)C[C@H](O[C@H]2C[C@H](N(C)C)[C@H](O[C@H]3C[C@H](O)[C@H](O[C@H]4CCC(=O)[C@H](C)O4)[C@H](C)O3)[C@H](C)O2)c2c(cc3c(c2O)C(=O)c2c(O)cccc2C3=O)[C@H]1C(=O)OC | active |
| COc1ccc(NC(=O)N(C)C[C@@H]2OCCCC[C@H](C)Oc3ccc(NC(=O)Nc4ccc(F)cc4)cc3C(=O)N([C@H](C)CO)C[C@@H]2C)cc1 | inactive |
| CCCCCCCCCCCCCCCCCCCC(=O)N[C@H]1CC[C@@]2(C)[C@@H](C1)C[C@@H](O)[C@@H]1[C@@H]2C[C@H](O)[C@]2(C)[C@@H]([C@H](C)CCC(=O)O)CC[C@@H]12 | active |
| C[C@@H]1CCCCO[C@H](CN(C)Cc2ccc(Cl)c(Cl)c2)[C@H](C)CN([C@@H](C)CO)C(=O)c2cc(NC(=O)CCC(F)(F)F)ccc2O1 | inactive |
| FC(F)(F)c1cc(NC(=S)Nc2ccc(Br)cc2-c2nn[nH]n2)cc(C(F)(F)F)c1 | active |
| Cc1ccc(S(=O)(=O)Nc2ccc3c(c2)C(=O)N([C@@H](C)CO)C[C@H](C)[C@@H](CN(C)S(=O)(=O)c2ccc(F)cc2)OCCCC[C@@H](C)O3)cc1 | inactive |
| C[C@@H]1CN([C@@H](C)CO)S(=O)(=O)c2ccc(C#CC3(O)CCCC3)cc2O[C@H]1CN(C)C(=O)Nc1ccccc1 | inactive |
| C[C@@H]1CCCCO[C@@H](CN(C)Cc2ccc(Cl)c(Cl)c2)[C@H](C)CN([C@H](C)CO)C(=O)c2cc(NC(=O)NC3CCCCC3)ccc2O1 | inactive |
| O=C(CN1CCOCC1)N[C@@H]1CC[C@@H](CCNC(=O)C2CCC2)O[C@@H]1CO | inactive |
| C[C@@H]1CCCCO[C@@H](CN(C)C(=O)NC2CCCCC2)[C@H](C)CN([C@@H](C)CO)C(=O)c2cc(NC(=O)Nc3ccc(C(F)(F)F)cc3)ccc2O1 | inactive |
| C[C@@H]1CCCCO[C@@H](CN(C)Cc2ccccc2)[C@H](C)CN([C@@H](C)CO)C(=O)c2cc(NC(=O)Nc3ccc(C(F)(F)F)cc3)ccc2O1 | inactive |
| Cc1ccc(S(=O)(=O)Nc2ccc3c(c2)C(=O)N([C@H](C)CO)C[C@H](C)[C@H](CN(C)Cc2ccc(Cl)c(Cl)c2)O3)cc1 | active |
| CC(C)NC(=O)N(C)C[C@@H]1Oc2ccc(NS(=O)(=O)c3cn(C)cn3)cc2C(=O)N([C@@H](C)CO)C[C@@H]1C | inactive |
| C#CC1(O)CCC2C3CCC4=CCCCC4C3CCC21C (stereo unspecified) | active |
| C[C@@H]1CCCCO[C@@H](CN(C)C(=O)Cc2ccccc2)[C@H](C)CN([C@@H](C)CO)C(=O)c2cc(NS(=O)(=O)c3ccc(Cl)cc3)ccc2O1 | inactive |
| COc1ccc(NC(=O)N(C)C[C@@H]2OCCCC[C@H](C)Oc3ccc(NC(=O)CCC(F)(F)F)cc3C(=O)N([C@@H](C)CO)C[C@@H]2C)cc1 | inactive |
